For 18 molecules, Potency results are on record in PubChem BioAssay (NCATS).

Inconclusive results are not listed. A call without a number means that no potency is given here. Calls of active or inactive are those of the source. The call rests on the fitted dose curve; in most records, active means well fitted inhibition curve with a large enough effect; inconclusive means small, poorly fitted or top-dose-only effect; inactive means no such curve, though single readings can be large or run the other way.

A short description of this assay: Primary qHTS for small molecule stabilizers of the endoplasmic reticulum resident proteome: Secreted ER Calcium Modulated Protein (SERCaMP) assay (AID 1508630). Particulars: SH-SY5Y GLuc-SERCaMP (Gaussia luciferase released on ER calcium loss) secretion, thapsigargin, luminescence; series mostly up to 38.4 µM. The method, boiled down: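 The SH-SY5Y reporter protocol was run at 3 concentrations up to 38.3 uM (primary) or 11 concentrations (follow-up): 16 h compound, 100 nM thapsigargin for 4 h, then extracellular luciferase luminescence.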
In general terms: qHTS replaces the single test concentration by a dilution series.
Take `COc1cccc2c3c(c(C)nc12)CC(CO)O3` (stereo not drawn): the Potency result was “inactive”. `COc1ccc(C(=O)OC2CC3CC[C@H](C2)N3C(C)=O)cc1OC` (stereo partly drawn): the Potency entry was “inactive”.

As for `C=C1C[C@H](OC(=O)C(C)(O)CCl)C2C(=C)C(=O)O[C@@H]2C2C1C[C@H](O)[C@]2(O)CCl` (stereo partly drawn), the Potency result was “inactive”. As for `COc1c2ccoc2nc2c(OC)c(O[C@@H]3O[C@H](C)[C@@H](O)[C@@H](O)[C@H]3O)ccc12`, the Potency entry is “inactive”.

`COC1=C[C@@H](C)C2CC3OC(=O)C[C@H]4C(C)=C(OC)C(=O)C([C@@]2(C)C1=O)[C@@]34C` (stereo partly drawn): the Potency result is “inactive”. With `Cn1c2c(c(=O)c3ccccc31)C[C@@H](O)C(C)(C)O2` the entry was “inactive”; with `COc1ccc(/C(=C\C(=O)O)c2nccc3cc(OC)c(OC)cc23)cc1OC`, “inactive”. The result for `COc1ccc(/C=C/c2cc(OC)c(OC)cc2CC[N+](C)(C)C)cc1` reads “inactive”; that for `COc1cc(C2=N/C(=C\c3ccccc3)C(=O)O2)cc(OC)c1OC`, “inactive”.

`CN(C)C(=O)OC1=C(c2ccccc2)Sc2ccccc2-n2cccc21`: the Potency entry was “inactive”. The result for `O=C1c2ccccc2-n2c1nc1ccccc1c2=O` reads “inactive”.

As for `C[C@@H]1CCC2C(C)(C)C3CC21CC[C@@]3(C)O` (stereo partly drawn), the Potency entry is “inactive”. The result for `CN1C(=O)N(C)C2=NNC=NC2(O)C1=O` (stereo not drawn) reads “inactive”; that for `C/C(Nc1ccc2oc(=O)ccc2c1)=C1/C(=O)CC2[C@@H]1C2(C)C` (stereo partly drawn), “inactive”; that for `COc1cc2c(cc1OC)OC(C)(C)C=C2`, “inactive”.

For the molecule `CC(=O)Nc1ccccc1C(=O)C(=O)O`, the Potency entry is “inactive”.

With `Oc1cc2c(cc1O)[C@@H]1c3ccc(O)c(O)c3OC[C@]1(O)C2`, the Potency result was “inactive”. Take `COc1c2c(cc3c1C(CC(=O)c1c(O)c(OC)c4occc4c1OC)[N+](C)(C)CC3)OCO2` (stereo not drawn): the Potency result is “inactive”.
